# From PubChem BioAssay
# Compounds with a hit are over-represented: about 0.2% of the library has one in this group of screens.
# Bim-Bfl-1 – disrupts Bim binding to human Bfl-1. Q16548. Bead-based flow cytometry, Bim-Bfl-1 binding inhibition. inhibition, % at 10 µM. 0.12% of 190,000 active;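 note: 0% = wells without compound plus tracer and 100% = blocker peptide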
# Target sequence (Q16548 whole entry, looked up): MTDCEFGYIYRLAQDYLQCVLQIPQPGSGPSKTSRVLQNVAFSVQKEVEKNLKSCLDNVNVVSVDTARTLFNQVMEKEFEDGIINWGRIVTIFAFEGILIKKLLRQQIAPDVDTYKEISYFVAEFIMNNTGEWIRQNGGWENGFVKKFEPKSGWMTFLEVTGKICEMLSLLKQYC
# Bcl-W Bim block – disrupts Bim peptide binding to human Bcl-W; AID 952; inhibition, % at 10 µM; bead-based flow cytometry; 0.02% of 190,000 active;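 note: 0% = bound tracer without compound and 100% = peptide blocker; higher means less fluorescent Bim peptide bound to Bcl-W beads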
# Target sequence (Q92843 whole entry, looked up): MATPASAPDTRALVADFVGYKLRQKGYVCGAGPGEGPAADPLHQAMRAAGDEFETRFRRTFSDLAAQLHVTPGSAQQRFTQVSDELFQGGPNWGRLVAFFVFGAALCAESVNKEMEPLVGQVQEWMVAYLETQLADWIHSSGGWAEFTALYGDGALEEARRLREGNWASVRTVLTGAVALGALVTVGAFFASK
# Bim-Bcl-B – disrupts Bim peptide binding to human Bcl-B; bead-based flow cytometry; inhibition, % at 10 µM; 0.073% of 190,000 active;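 note: 0% = tracer peptide without compound and 100% = reference inhibitor peptide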
# Bim-Bcl-2 – inhibitors of Bim-Bcl-2 interaction, human; P10415; Bead-based flow cytometry, Bim peptide-Bcl-2 binding; inhibition, % at 10 µM; 0.06% of 190,000 active; in the data active = inhibition above about 40%;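 note: 0% = no compound wells with probe peptide and 100% = reference peptide inhibitor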
# Bcl-XL Bim block – inhibitors of Bim-Bcl-XL interaction, human. 0.04% of 190,000 active. Bim peptide-Bcl-XL binding, bead flow cytometry, fluorescence. inhibition, % at 10 µM. AID 1007. Q07817
# Pf gamet viab – kills late stage P. falciparum gametocytes; P. falciparum stage V gametocytes, ATP luminescence, 24 h; inhibition, % at 10.9 µM; 0.065% of 150,000 active; AID 743093;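 active = inhibition above the mean plus 3 SD of compounds within the control limits, set per campaign, cut at about 38% in these data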;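 note: 0% = DMSO wells and 100% = medium only without gametocytes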
# Active calls of the source: *; · = not tested or not shown. Cut-off read from the data, not from the text of the source, unless noted: active = inhibition above about 40%.
SMILES,Bim-Bfl-1,Bcl-W Bim block,Bim-Bcl-B,Bim-Bcl-2,Bcl-XL Bim block,Pf gamet viab
Cc1ccc(S(=O)(=O)N2CCN(Cc3ccccc3)CC2)c(C)c1N(C)S(=O)(=O)c1ccccc1,-11,-8,-11,-13,-12,42*
Cc1ccc(NCC(=O)c2ccccc2)cc1Cl,9,0,5,13,13,·
COc1ccc2cc(/C=N/NC(=O)CN(c3ccccc3OC)S(=O)(=O)c3ccccc3)c(Cl)nc2c1,·,·,·,·,·,-7
COc1cc(CN2CCCC(CO)(Cc3ccccc3C)C2)cc2c1OCO2 (stereo not given),-4,0,-2,-3,-2,8
Cc1cc(C)nc(NC(=O)c2c(F)c(F)c(F)c(C(=O)Nc3cc(C)cc(C)n3)c2F)c1,·,·,·,·,·,18
COc1ccc(C(=O)Oc2ccc(/C=N/O)cc2)cc1,-9,4,-5,-6,-11,40*
Cc1ccc(CSc2nnc([C@@H]3CCCN3C(=O)OC(C)(C)C)o2)cc1,·,·,·,·,·,11
CC(CCc1ccccc1)NC(=O)C1CCN(S(=O)(=O)N2CCCCC2)CC1 (stereo not given),38,25,25,28,41*,·
COc1cc(C=Nc2cccc(C)c2)c(O)c([N+](=O)[O-])c1,42*,23,58*,44*,30,-11
CC1=C(C(=O)OCc2ccccc2)C(c2ccccc2OS(=O)(=O)c2ccc(C)cc2)NC(=O)N1CCCC(=O)O (stereo not given),·,·,·,·,·,-21
COc1ccccc1OCc1ccc(C(=O)Nc2ccccc2F)cc1,9,1,63*,47*,2,·
Cc1ccc(NC(=S)Nc2ccc(-c3nnc4n3CCCCC4)cc2)cc1C,·,·,·,·,·,17
CCCNC(=O)CNC(=O)c1ccc(C#N)cc1,·,·,·,·,·,-15
COc1cc2[nH]c(=S)nc(NCCc3ccc(C)cc3)c2cc1OC,3,20,0,4,32,·
COc1ccc(/C=N/n2cc(-c3ccccc3)nc2N)cc1,65*,12,84*,84*,19,·
COc1ccc(NC(=O)/C(C#N)=C/c2c(C)nn(-c3ccc(F)cc3)c2Cl)cc1Cl,42*,20,29,32,32,-4
O=[N+]([O-])c1cc(Cl)ccc1N1CCCC1,-9,0,-2,-2,0,·
COc1cc(/C=N/NC(=O)c2ccncc2)cc(OC)c1OC,·,·,·,·,·,4
Clc1nc2ccccc2cc1/C=N/Nc1nc2ccccc2[nH]1,69*,58*,94*,93*,58*,-5
O=C1C(CSCc2ccccc2)NC(=S)N1c1ccccc1 (stereo not given),·,·,·,·,·,-12
Cc1ccc(NC(=O)c2nc[nH]c2C(=O)N[C@@H](C)c2ccccc2)cc1,-4,1,-5,-7,-2,3
Cc1ccc(NC(=O)Nc2sc(=S)n(C)c2C)cc1,-10,-1,-11,-7,-6,·
Cc1ccc(C(=O)Nc2ccccc2Cl)cc1,·,·,·,·,·,-2
CCC(=O)N(C1=C(NC)C(=O)c2ccccc2C1=O)C(C)C,-4,-2,-3,-3,-1,0
CC1(C(=O)NCCCN2CCOCC2)Oc2cccnc2NC1=O (stereo not given),-4,-1,-7,-8,-4,-13
SMILES,Bim-Bfl-1,Bcl-W Bim block,Bim-Bcl-B,Bim-Bcl-2,Bcl-XL Bim block,Pf gamet viab
COc1ccc(OCCCC(=O)Nc2nccs2)cc1,·,·,·,·,·,8
CCOC(=O)CSC1=NC(=O)/C(=C\c2ccc(OC(C)=O)cc2)S1,58*,9,6,12,2,-20
CN1C(=O)/C(=C/c2ccc(-c3ccccc3[N+](=O)[O-])o2)SC1=Nc1ccc(Cl)c(C(=O)O)c1,33,44*,44*,34,64*,·
Cc1ccc(OC(=O)c2ccc3snnc3c2)cc1,62*,11,81*,81*,14,-12
CC(=O)c1ccc(NC(=O)c2ccccc2-c2ccccc2C(=O)O)cc1,·,·,·,·,·,16
COc1cc2[nH]c(=S)nc(NCCc3ccc(S(N)(=O)=O)cc3)c2cc1OC,12,39,31,19,55*,-4
CCc1ccc(-c2cc(C(=O)Nn3cnnc3)c3ccccc3n2)cc1,-1,-1,-1,0,-1,39*
O=C1c2ccccc2-c2onc3ccc(NCCCn4ccnc4)c1c23,79*,94*,92*,88*,100*,·
COc1cc(OC)c([N+](=O)[O-])cc1/C=N/NC(=O)c1ccncc1,38,40*,7,21,13,-7
Cc1cccc(N/N=C(\C=N\N)C(=O)c2ccc(Br)cc2)c1,0,-1,0,2,-1,·
